From PubChem BioAssay (Tox21)
Results filed as inconclusive are left out. Active and inactive are the calls of the source. Unless noted, calls follow the shape of the dose curve; as a rule, active = well fitted curve in the direction sought with a large enough effect in the repeat runs; inconclusive = weak or mixed curves; inactive = no such curve, though single readings can be large; an effect the other way counts as inactive or inconclusive.

Legend:
[1] = qHTS RealTime-Glo MT Cell Viability Assay in HEK293 cells - 0 hour (AID 1224880); also: top concentration of the series differs between compounds; nearly all actives have a fitted effect of over 45% in size
Procedure, shortened: (§1)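 HEK293 cells mixed with RealTime-Glo reagents (NanoLuc plus cell-permeant prosubstrate) at 600 cells/well, preincubated 5 h at 37 C/5% CO2, then given 23 nL compound in DMSO. Nonlytic luminescence from viable cells was read at 0, 8, 16, 24, 32 and 40 h.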

[2] = A CellTox Green Cytotoxicity Assay to monitor cytotoxicity in HEK293 cells - 32 hour (AID 1224881); also: nearly all actives have a fitted effect of over 40% in size
Procedure, shortened: (§2)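 HEK293 cells premixed with CellTox Green dye were seeded at 600 cells/well and left 5 h at 37 C/5% CO2 before pin transfer of 23 nL compound in DMSO. Fluorescence from dye bound to dead-cell DNA was read during 40 h treatment.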

[3] = A CellTox Green Cytotoxicity Assay to monitor cytotoxicity in HepG2 cells - 32 hour (AID 1224883); also: nearly all actives have a fitted effect of over 50% in size
Procedure, shortened: (§3)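 HepG2 cells were seeded together with the CellTox Green dye at 600 cells/well, left 5 h at 37 C/5% CO2, then given compounds in DMSO. Fluorescence from dye bound to dead-cell DNA was read repeatedly over 40 h of treatment at 37 C.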

[4] = A CellTox Green Cytotoxicity Assay to monitor cytotoxicity in HEK293 cells - 8 hour (AID 1224884); also: nearly all actives have a fitted effect of over 35% in size
Procedure, shortened: as §2

[5] = qHTS RealTime-Glo MT Cell Viability Assay in HepG2 cells - 16 hour (AID 1224885); also: nearly all actives have a fitted effect of over 50% in size
Procedure, shortened: (§4)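 Cells + NanoLuc/prosubstrate dispensed (600 cells/well) → 5 h at 37 C/5% CO2 → compounds in DMSO transferred → 40 h incubation at 37 C, luminescence read at 0, 8, 16, 24, 32, 40 h.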

[6] = qHTS RealTime-Glo MT Cell Viability Assay in HEK293 cells - 24 hour (AID 1224886); also: top concentration of the series differs between compounds; nearly all actives have a fitted effect of over 50% in size
Procedure, shortened: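 Tox21 10K qHTS, HEK293, 600 cells/well, RealTime-Glo reagent co-dispensed with cells; 5 h preincubation, compound by pintool, 37 C, luminescence at 0–40 h.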

[7] = qHTS RealTime-Glo MT Cell Viability Assay in HEK293 cells - 8 hour (AID 1224887); also: top concentration of the series differs between compounds; nearly all actives have a fitted effect of over 50% in size
Procedure, shortened: as §1

[8] = A CellTox Green Cytotoxicity Assay to monitor cytotoxicity in HEK293 cells - 16 hour (AID 1224888); also: nearly all actives have a fitted effect of over 35% in size
Procedure, shortened: as §2

[9] = qHTS RealTime-Glo MT Cell Viability Assay in HepG2 cells - 0 hour (AID 1224889); also: nearly all actives have a fitted effect of over 50% in size
Procedure, shortened: as §4

[10] = A CellTox Green Cytotoxicity Assay to monitor cytotoxicity in HepG2 cells - 8 hour (AID 1224890); also: nearly all actives have a fitted effect of over 45% in size
Procedure, shortened: as §3

[11] = qHTS assay to identify small molecule antagonists of the estrogen receptor alpha (ER-alpha) signaling pathway using the BG1 cell line in the presence of 0.1 nM 17-beta-estradiol - cell viability counter screen (AID 1259241); also: nearly all actives have a fitted effect of over 40% in size
Procedure, shortened: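 Live-cell protease activity (CellTiter-Fluor fluorescence, 30 min) was read in the same wells after VM7Luc4E2 cells had been exposed to compounds with 0.1 nM 17beta-estradiol for 22 hr at 37C.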

[12] = qHTS assay to identify small molecule antagonists of the androgen receptor (AR) signaling pathway using the MDA cell line in the presence of 0.5 nM R1881 - cell viability counter screen (AID 1259242); also: nearly all actives have a fitted effect of over 45% in size
Procedure, shortened: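 MDA-kb2 cells (human breast carcinoma, stably carrying MMTV-luciferase reporter) were exposed to compounds with 0.5 nM R1881 (final) for 16 hr at 37C, 0% CO2; viability then read as live-cell protease fluorescence (CellTiter-Fluor, 30 min) in the same wells.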

[13] = molecular target: Estrogen receptor (Homo sapiens) (UniProt P03372); assay: qHTS assay to identify small molecule antagonists of the estrogen receptor alpha (ER-alpha) signaling pathway using the BG1 cell line in the presence of 0.1 nM 17-beta-estradiol (AID 1259244); also: nearly all actives have a fitted effect of over 50% in size
Procedure, shortened: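 VM7Luc4E2 cells (endogenous full-length ER-alpha, stable 4xERE-luciferase) were grown 5 days in phenol red-free medium with charcoal-stripped FBS, then exposed 22 h at 37C to compounds plus 0.1 nM (final) 17beta-estradiol; ONE-Glo luminescence read-out.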

[14] = qHTS assay to identify small molecule phospholipidosis (PLD) inducers (AID 1259344; active = well fitted curve in the direction sought with a large enough effect; an effect the other way counts as inactive or inconclusive)
Procedure, shortened: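 HepG2 cells, 900/well, treated with compound plus LipidTOX Red for 24 h at 37 C; amiodarone positive and DMSO negative controls. Fixed with paraformaldehyde/Hoechst, then high-content imaging scored LipidTOX pit count and integrated intensity per well and per cell.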

[15] = qHTS assay to identify small molecule HDAC inhibitors (AID 1259364); also: top concentration of the series differs between compounds; nearly all actives have a fitted effect of over 45% in size
Procedure, shortened: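 Wild-type HCT-116 cells were plated overnight, exposed to compounds for 2 h at 37 °C, then given HDAC-Glo class I/II luminogenic reagent for 30 min at room temperature before luminescence was read.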

[16] = qHTS assay to identify small molecule HDAC inhibitors - cell viability counter screen (AID 1259365)
Procedure, shortened: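 HCT-116 (wild type), 1,500 cells/well, overnight 37C/5% CO2; compound in DMSO 2hr; CellTiter-Glo 30min RT; luminescence read.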

[17] = qHTS assay to identify small molecule agonists of the sonic hedgehog signaling (Shh) pathway - cell viability counter screen (AID 1259366); also: nearly all actives have a fitted effect of over 50% in size
Procedure, shortened: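 CellTiter-Fluor fluorescence read-out, 1 hr at 37C, added after 23hr compound exposure. Cells: 3T3 Gli1-Luc, an NIH/3T3 clone with stably integrated Gli1-Luc reporter, plated 4hr before compound.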

[18] = molecular target: Androgen receptor (Homo sapiens) (UniProt P10275); assay: qHTS assay to identify small molecule antagonists of the androgen receptor (AR) signaling pathway using the MDA cell line in the presence of 0.5 nM R1881 (AID 1259243); also: nearly all actives have a fitted effect of over 50% in size
Procedure, shortened: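 MDA-kb2 human breast carcinoma cells carrying an MMTV-luciferase reporter (AR- and GR-responsive) were plated, rested 5 hr at 37C, dosed with compounds, then stimulated with 0.5 nM R1881 (final) for 16 hr; luminescence was read after ONE-Glo.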

[19] = qHTS assay to identify small molecule antagonists of the sonic hedgehog signaling (Shh) pathway - cell viability counter screen (AID 1259367); also: nearly all actives have a fitted effect of over 55% in size
Procedure, shortened: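 NIH/3T3-derived Gli1-Luc reporter cells, 2,000/well, plated 4 hr before compound addition, then stimulated with conditioned medium for 24 hr at 37C. Viability measured in the same wells by CellTiter-Fluor fluorescence, reagent added at 23 hr for 1 hr.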

[20] = A CellTox Green Cytotoxicity Assay to monitor cytotoxicity in HepG2 cells - 0 hour (AID 1224882); also: nearly all actives have a fitted effect of over 35% in size
Procedure, shortened: as §3

Measured: Potency

Sequence of Estrogen receptor (Homo sapiens) (P03372 whole entry, looked up): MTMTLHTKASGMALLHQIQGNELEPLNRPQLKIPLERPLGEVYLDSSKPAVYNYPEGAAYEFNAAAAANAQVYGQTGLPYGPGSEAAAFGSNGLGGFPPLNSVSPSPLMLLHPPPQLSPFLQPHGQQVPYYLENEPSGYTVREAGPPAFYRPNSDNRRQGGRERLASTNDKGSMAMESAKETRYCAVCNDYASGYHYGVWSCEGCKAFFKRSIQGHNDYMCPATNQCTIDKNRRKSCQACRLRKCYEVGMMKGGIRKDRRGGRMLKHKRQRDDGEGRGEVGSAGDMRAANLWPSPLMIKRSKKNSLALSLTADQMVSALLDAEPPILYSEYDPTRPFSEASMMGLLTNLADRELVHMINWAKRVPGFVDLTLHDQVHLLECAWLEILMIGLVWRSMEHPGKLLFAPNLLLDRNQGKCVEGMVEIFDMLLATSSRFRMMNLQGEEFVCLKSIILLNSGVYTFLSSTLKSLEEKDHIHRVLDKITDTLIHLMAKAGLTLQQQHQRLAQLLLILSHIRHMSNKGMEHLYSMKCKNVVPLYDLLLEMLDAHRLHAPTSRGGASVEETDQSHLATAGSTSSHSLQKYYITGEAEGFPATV
Sequence of Androgen receptor (Homo sapiens) (P10275 whole entry, looked up): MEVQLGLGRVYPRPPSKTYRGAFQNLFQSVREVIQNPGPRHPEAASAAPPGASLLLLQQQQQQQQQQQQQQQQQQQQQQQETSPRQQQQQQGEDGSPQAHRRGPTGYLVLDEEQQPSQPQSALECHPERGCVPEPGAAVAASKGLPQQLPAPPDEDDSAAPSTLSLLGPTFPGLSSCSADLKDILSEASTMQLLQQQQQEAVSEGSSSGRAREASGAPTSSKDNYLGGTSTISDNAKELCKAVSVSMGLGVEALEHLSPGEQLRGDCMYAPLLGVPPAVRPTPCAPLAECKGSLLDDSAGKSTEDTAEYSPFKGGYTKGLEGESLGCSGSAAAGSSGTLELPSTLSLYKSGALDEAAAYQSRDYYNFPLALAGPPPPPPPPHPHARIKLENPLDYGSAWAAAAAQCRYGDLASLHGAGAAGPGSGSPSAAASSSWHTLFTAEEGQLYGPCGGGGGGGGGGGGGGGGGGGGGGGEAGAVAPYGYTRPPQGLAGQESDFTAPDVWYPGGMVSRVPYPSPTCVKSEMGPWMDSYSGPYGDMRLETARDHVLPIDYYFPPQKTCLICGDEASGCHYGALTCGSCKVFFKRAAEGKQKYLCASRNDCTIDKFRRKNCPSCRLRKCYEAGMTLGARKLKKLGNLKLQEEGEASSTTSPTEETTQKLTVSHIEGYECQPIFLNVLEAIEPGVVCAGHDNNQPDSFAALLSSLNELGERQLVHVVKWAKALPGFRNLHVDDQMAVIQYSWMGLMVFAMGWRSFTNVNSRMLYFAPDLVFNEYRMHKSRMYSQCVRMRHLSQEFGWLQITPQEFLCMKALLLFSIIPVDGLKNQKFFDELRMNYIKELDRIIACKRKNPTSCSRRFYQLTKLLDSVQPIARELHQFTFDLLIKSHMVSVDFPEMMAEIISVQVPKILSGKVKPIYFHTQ

CC(=O)NC(Cc1ccccc1)C(=O)O (stereo unspecified)
inactive: [1] | [2] | [3] | [4] | [5] | [6] | [7] | [8] | [9] | [10] | [11] | [12] | [13] | [14] | [15] | [16] | [17]

CCCC(C)CO (stereo unspecified)
inactive: [1] | [2] | [3] | [4] | [5] | [6] | [7] | [8] | [9] | [10] | [11] | [12] | [18] | [15] | [16] | [17] | [19]

Nc1ncnc2c1ncn2Cc1c(F)cccc1Cl
inactive: [1] | [2] | [3] | [4] | [5] | [6] | [7] | [8] | [9] | [10] | [11] | [12] | [13] | [15] | [16] | [17]

O=Cc1ccccc1[N+](=O)[O-]
inactive: [1] | [2] | [3] | [4] | [5] | [6] | [7] | [8] | [9] | [10] | [11] | [12] | [13] | [15] | [16] | [17] | [19]

CC(C)(O)c1ccccc1
inactive: [1] | [2] | [20] | [3] | [4] | [5] | [6] | [7] | [9] | [10] | [11] | [12] | [13] | [15] | [16] | [17] | [19]

CC(=O)CCc1ccc(O)cc1
inactive: [1] | [2] | [20] | [3] | [4] | [5] | [6] | [7] | [9] | [10] | [11] | [12] | [13] | [15] | [16] | [17] | [19]

CCCCCCOC(=O)CC(CC(=O)OCCCCCC)(OC(=O)CCC)C(=O)OCCCCCC
inactive: [1] | [2] | [3] | [4] | [5] | [6] | [7] | [8] | [9] | [10] | [11] | [12] | [18] | [13] | [15] | [16] | [17] | [19]

CC(C)=CCC/C(C)=C/C(=O)O
inactive: [1] | [2] | [20] | [4] | [5] | [6] | [7] | [8] | [9] | [10] | [11] | [12] | [13] | [15] | [16] | [17] | [19]
